According to PMC8384837, “Expanding the binding specificity for RNA recognition by a PUF domain”:

Assays:
[1] = target: PUM1 PUF domain R5-SAG (Homo sapiens, UniProt Q14671 828-1176, C1007S;R1008A;Q1011G); test: yeast three-hybrid, YBZ-1, SC-Leu-His + 0.5 mM 3-AT, 4 days; settings: tags: N-Gal4 AD-HA kept; label: inside an RPR1-promoter hybrid RNA with tandem MS2 sites; ssRNA
In short: (§1)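 A centromeric plasmid in strain YBZ-1 co-expressed Pumilio-1 PUF domain libraries, randomized at the three base-contacting residues of each repeat, with matching RNA elements; the strain carries a LexA–MS2 coat fusion and a HIS3 reporter. After four days on SC-Leu (input) or SC-Leu-His + 0.5 mM 3-AT (selection), the repeat regions were PCR-amplified and Illumina-sequenced. The interaction score is the log change in variant frequency from input to selection, using log2 and a pseudocount of 1 where absent.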

[2] = target: PUM1 PUF domain R7-RSK (Homo sapiens, UniProt Q14671 828-1176, S1079R;N1080S;E1083K); test: as above; settings: tags: N-Gal4 AD-HA kept; label: inside an RPR1-promoter hybrid RNA with tandem MS2 sites; ssRNA
In short: as §1

Row | Sequence | binding signal [1] | binding signal [2]
1 | GGCUAGAACUAGUGGAUCCCCCGGCGCCCGGCGGCUCGAGCCCGGGUAAGUGUGAAUAGUCUGCAUGCCGCCGGGCGCCAUGCCUGCAGGUCGACUCUAGAAAACAUG | 3.06 log2 enrichment (interaction score) | –
2 | GGCUAGAACUAGUGGAUCCCCCGGCGCCCGGCGGCUCGAGCCCGGGUAAGUUUAAAUAGUCUGCAUGCCGCCGGGCGCCAUGCCUGCAGGUCGACUCUAGAAAACAUG | – | 3.42 log2 enrichment (interaction score)
3 | GGCUAGAACUAGUGGAUCCCCCGGCGCCCGGCGGCUCGAGCCCGGGUAAGUCUAAAUAGUCUGCAUGCCGCCGGGCGCCAUGCCUGCAGGUCGACUCUAGAAAACAUG | – | 3.84 log2 enrichment (interaction score)
